# Data as given in the supplement of paper PMC4022240.
# ± gives the standard deviation.
# T1: HaloTag-ATRX ADD domain (163-292)
# T1 chain: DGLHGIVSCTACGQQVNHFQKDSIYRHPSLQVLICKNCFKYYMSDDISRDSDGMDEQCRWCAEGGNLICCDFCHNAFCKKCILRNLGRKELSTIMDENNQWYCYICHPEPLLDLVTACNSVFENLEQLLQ
# Key:
# Test in all cases: peptide microarray binding signal (635 nm), min-max normalized on array (fraction of array maximum); higher = stronger binding
# Details in all cases: peptide region: Unmod H2B variant
# [1] = target: T1, HaloTag-ATRX ADD domain (163-292)
# In short: (§1)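 Within each library, mean intensities of triplicate spots were min-max scaled to give the binding signal. The spots were histone 13-mer peptide–cellulose conjugates on nitrocellulose with a Cy3 tracer, blocked overnight at 4°C. They were then probed for 1 h at 4°C using biotin-labelled HaloTag reader fusions (10 nM to 1 μM) with streptavidin-Alexa Fluor 647 or rabbit histone antibodies (1:10,000 to 1:2,000) with anti-rabbit Alexa 647, and scanned at 635 nm for signal and 532 nm for misprints on an Axon GenePix 4000B.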
# [2] = target: HaloTag-ING2 PHD (mouse Ing2 200-280)
# In short: as §1
# [3] = target: anti-H3K4me3 antibody ab8580
# In short: as §1
# [4] = target: anti-H3K9me3 antibody ab8898
# In short: as §1
# [5] = binder concentration: 1:2,000 dilution
# [6] = binder concentration: 1:10,000 dilution
Binder,peptide microarray binding signal ([1]; binder concentration: 50 nM),peptide microarray binding signal ([1]; binder concentration: 500 nM),peptide microarray binding signal ([2]; binder concentration: 10 nM),peptide microarray binding signal ([2]; binder concentration: 100 nM),"peptide microarray binding signal [3, 5]","peptide microarray binding signal [3, 6]","peptide microarray binding signal [4, 5]","peptide microarray binding signal [4, 6]"
DIFERIASEASRL [Unmod H2B variant D I F E R I A S E A S R L],0.00655 ± 0.00034,0.00648 ± 0.00023,0.00454 ± 0.00011,0.0142 ± 0.0098,0.000793 ± 2.2e-05,0.00177 ± 2.9e-05,0.000453 ± 1.5e-05,0.001211 ± 1.2e-05
KRTRKESYSIYIY [Unmod H2B variant K R T R K E S Y S I Y I Y],0.015 ± 0.0008,0.0228 ± 0.0011,0.00716 ± 0.00018,0.0159 ± 0.0033,0.000529 ± 1.4e-05,0.0016 ± 5.3e-05,0.000468 ± 1.2e-05,0.0011 ± 1.1e-05
AMGIMNSFVNDIF [Unmod H2B variant A M G I M N S F V N D I F],0.0068 ± 0.00037,0.0162 ± 0.0016,0.0083 ± 0.00011,0.0126 ± 0.00023,0.00362 ± 0.00022,0.00548 ± 0.00033,0.00285 ± 0.0002,0.00311 ± 5.3e-05
GISSKAMGIMNSF [Unmod H2B variant G I S S K A M G I M N S F],0.00856 ± 0.00082,0.0227,0.00913 ± 0.00027,0.0416 ± 0.0056,0.00215 ± 0.00023,0.00348 ± 0.00045,0.000695 ± 1.2e-05,0.0011 ± 1.1e-05
AMSIMNSFVTDIF [Unmod H2B variant A M S I M N S F V T D I F],0.0108 ± 0.0002,0.0253 ± 0.001,0.01188 ± 7.7e-05,0.0239 ± 0.0025,0.00882 ± 0.0011,0.0132 ± 0.00021,0.00523 ± 0.00065,0.00571 ± 0.00035
KAQKKDGKKRKRS [Unmod H2B variant K A Q K K D G K K R K R S],0.0176 ± 0.012,0.00876 ± 0.00031,0.00275,0.00461 ± 0.00031,0.000415 ± 4.2e-06,0.00103 ± 2.1e-05,0.000227,0.000692 ± 7.3e-06
EGKKRKRTRKESY [Unmod H2B variant E G K K R K R T R K E S Y],0.00661 ± 0.00023,0.0101 ± 0.00031,0.00251 ± 0.00012,0.00326 ± 0.0001,0.000378 ± 3.9e-06,0.000913 ± 1.6e-05,0.000302 ± 1.5e-05,0.000404 ± 4.4e-06
KTQKKEGKKRKRT [Unmod H2B variant K T Q K K E G K K R K R T],0.0089 ± 0.00018,0.0148 ± 0.0025,0.003163 ± 1.7e-05,0.00857 ± 0.0013,0.00068 ± 1.9e-05,0.0012 ± 1.2e-05,0.000287 ± 5.9e-06,0.000865 ± 9e-06
VHPDTGISSKAMG [Unmod H2B variant V H P D T G I S S K A M G],0.009373 ± 4.6e-05,0.0173 ± 0.0018,0.0154 ± 0.0017,0.0346 ± 0.0034,0.00563 ± 0.0004,0.00964 ± 0.0005,0.00272 ± 6.5e-05,0.00283 ± 4.9e-05
DGKKRKRSRKESY [Unmod H2B variant D G K K R K R S R K E S Y],0.00834 ± 0.00013,0.00714 ± 0.00021,0.00221 ± 3.8e-05,0.00454 ± 0.00011,0.000623 ± 2e-05,0.000628 ± 6.7e-06,0.000151 ± 1.6e-06,0.000461
YNKRSTITSREIQ [Unmod H2B variant Y N K R S T I T S R E I Q],0.00837 ± 0.00045,0.0253 ± 0.0034,0.0181 ± 0.00093,0.0337 ± 0.0033,0.00293 ± 0.00014,0.00382 ± 0.00016,0.000936 ± 1.5e-05,0.00213 ± 7.9e-05
IAGEASRLAHYNK [Unmod H2B variant I A G E A S R L A H Y N K],0.0147 ± 0.00017,0.0384 ± 0.0025,0.0361 ± 0.0036,0.0742 ± 0.0014,0.00521 ± 0.00045,0.00633 ± 0.00022,0.00217 ± 5.9e-05,0.00259 ± 4.6e-05
EIQTAVRLLLPGE [Unmod H2B variant E I Q T A V R L L L P G E],0.0176 ± 0.00047,0.041 ± 0.0018,0.0245 ± 0.0014,0.0434 ± 0.0033,0.00893 ± 0.00076,0.0164 ± 0.00068,0.00628 ± 0.00047,0.0106 ± 0.0002
KVLKQVHPDTGIS [Unmod H2B variant K V L K Q V H P D T G I S],0.00552 ± 0.00019,0.00971 ± 0.0005,0.00531 ± 0.00011,0.0101 ± 0.00011,0.000755 ± 1.8e-05,0.001655 ± 1.6e-05,0.000483 ± 2.8e-05,0.00346 ± 0.0011
DIFERIAGEASRL [Unmod H2B variant D I F E R I A G E A S R L],0.0112 ± 0.00018,0.0406 ± 0.0012,0.013 ± 0.00037,0.0336 ± 0.00077,0.00406 ± 0.00012,0.00548 ± 0.00027,0.00234 ± 0.00013,0.003113 ± 2.6e-05
GISSKAMSIMNSF [Unmod H2B variant G I S S K A M S I M N S F],0.0103 ± 0.00033,0.0293 ± 0.0012,0.011 ± 0.0025,0.0429 ± 0.016,0.00194 ± 0.00057,0.00228 ± 0.00014,0.000936 ± 5e-05,0.00144 ± 2.8e-05
NSFVNDIFERIAG [Unmod H2B variant N S F V N D I F E R I A G],0.00721 ± 0.00059,0.00671 ± 0.00013,0.00364 ± 0.00012,0.003827 ± 3.3e-05,0.00198 ± 0.00015,0.002339 ± 2.1e-05,0.00074 ± 6.4e-06,0.001614 ± 1.6e-05
NSFVTDIFERIAS [Unmod H2B variant N S F V T D I F E R I A S],0.00646 ± 0.0003,0.0141 ± 0.00044,0.00483 ± 0.00011,0.00815 ± 0.00095,0.00238 ± 0.00045,0.00308 ± 0.00038,0.000936 ± 2e-05,0.00208 ± 9.6e-05
KRSRKESYSIYVY [Unmod H2B variant K R S R K E S Y S I Y V Y],0.00561 ± 0.00019,0.0029 ± 0.00042,0.00179 ± 4.2e-05,0.000496 ± 9.7e-06,0.00051 ± 7.5e-05,0.000685 ± 1.5e-05,0.000227 ± 4.1e-06,0.000634 ± 1.2e-05
YSKRSTISSREIQ [Unmod H2B variant Y S K R S T I S S R E I Q],0.01006 ± 2.8e-05,0.0303 ± 0.0022,0.0109 ± 0.00062,0.0429 ± 0.0047,0.00225 ± 0.00019,0.00211 ± 6.7e-05,0.00103 ± 2.2e-05,0.0015 ± 2.5e-05
